Read-out in assay [1]: Thrombomodulin, THBD (gene 7056)
In words: BSK_CASM3C_Thrombomodulin: BioMAP Diversity Plus: CASM3C Assay for Thrombomodulin Biomarker Activity (AID 2283051).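 Further: thrombomodulin protein level measured by ELISA 24 h after dosing.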 Particulars: primary human coronary artery smooth muscle cells; actives raise or lower the signal.

Read-out in assay [2]: Tissue Factor, F3 (gene 2152)
As to the kind of experiment: BSK_CASM3C_TissueFactor: BioMAP Diversity Plus: CASM3C Assay for Tissue Factor Biomarker Activity (AID 2283052).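 Further: cell surface tissue factor protein level read by ELISA.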 Particulars: primary human coronary artery smooth muscle cells; actives raise or lower the signal.

Read-out in assay [3]: Interferon-gamma inducible Protein 10 (IP10), CXCL10 (gene 3627)
As to the kind of experiment: BSK_hDFCGF_IP10: BioMAP Diversity Plus: hDFCGF Assay for Interferon-gamma inducible Protein 10 (IP10) Biomarker Activity (AID 2283053). As to conditions: primary human foreskin fibroblasts; actives raise or lower the signal. The procedure, abridged: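 ELISA read-out of IP-10 (CXCL10) from primary human skin fibroblasts, 24 h after compound addition. Gain or loss of signal versus DMSO baseline, bidirectional curve fitting.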

Read-out in assay [4]: Urokinase-type plasminogen activator receptor (uPAR), PLAUR (gene 5329)
In words: BSK_CASM3C_uPAR: BioMAP Diversity Plus: CASM3C Assay for Urokinase-type plasminogen activator receptor (uPAR) Biomarker Activity (AID 2283054).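 Further: cell-surface uPAR protein level quantified by ELISA.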 Particulars: primary human coronary artery smooth muscle cells; actives raise or lower the signal.

Read-out in assay [5]: Vascular cell adhesion molecule 1 (VCAM1), VCAM1 (gene 7412)
As to the kind of experiment: BSK_CASM3C_VCAM1: BioMAP Diversity Plus: CASM3C Assay for Vascular cell adhesion molecule 1 (VCAM1) Biomarker Activity (AID 2283055).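 Further: VCAM-1 protein level quantified by ELISA on the cells.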 Particulars: primary human coronary artery smooth muscle cells; actives raise or lower the signal.

Read-out in assay [6]: Collagen III, COL3A1 (gene 1281)
As to the kind of experiment: BSK_hDFCGF_CollagenIII: BioMAP Diversity Plus: hDFCGF Assay for Collagen III Biomarker Activity (AID 2283056). As to conditions: primary human foreskin fibroblasts; actives raise or lower the signal. The procedure, abridged: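 Response relative to DMSO, fitted in both directions, reflects ELISA-measured collagen III in human primary skin fibroblasts 24 h after compound addition.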

Read-out in assay [7]: Epidermal growth factor receptor (EGFR), EGFR (gene 1956)
In words: BSK_hDFCGF_EGFR: BioMAP Diversity Plus: hDFCGF Assay for Epidermal growth factor receptor (EGFR) Biomarker Activity (AID 2283057). As to conditions: primary human foreskin fibroblasts; actives raise or lower the signal. An outline of the steps: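 ELISA readout of EGFR on human dermal fibroblasts (primary foreskin cells), 24 h post-dosing; bidirectional curve fit vs DMSO baseline, gain or loss of signal scored.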

Read-out in assay [8]: Interleukin-8 (IL8), CXCL8 (gene 3576)
In words: BSK_hDFCGF_IL8: BioMAP Diversity Plus: hDFCGF Assay for Interleukin-8 (IL8) Biomarker Activity (AID 2283058). Particulars: primary human foreskin fibroblasts; actives raise or lower the signal. The procedure, abridged:
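Fibroblast monolayers (human foreskin, hDFCGF) received test chemical for 24 h before ELISA detection of IL-8; either increases or decreases relative to DMSO count as activity.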

Assay [9] in a line: BSK_hDFCGF_Proliferation: Cell Proliferation Assessment in the BioMAP Diversity Plus: hDFCGF Assay (AID 2283059).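 Further: curves fitted for both rise and fall of signal versus DMSO baseline.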 Particulars: primary human foreskin fibroblasts. An outline of the steps:
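This proliferation readout used SRB total-protein staining of human foreskin fibroblasts […], normalized to DMSO with bidirectional curve fitting.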

Read-out in assay [10]: Macrophage colony-stimulating factor (MCSF), CSF1 (gene 1435)
In words: BSK_hDFCGF_MCSF: BioMAP Diversity Plus: hDFCGF Assay for Macrophage colony-stimulating factor (MCSF) Biomarker Activity (AID 2283060). As to conditions: primary human foreskin fibroblasts; actives raise or lower the signal. An outline of the steps:
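fibroblasts (human foreskin, primary), 24 h post-dose; M-CSF by ELISA; bidirectional fit, DMSO = baseline.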

Where “and” joins values, the source holds several entries; their conditions need not be identical. Equal entries are not always repeated. Some compounds were tested as several samples or in several runs, with calls that do not always agree. Calls of active or inactive are those of the source. How the source made its calls: active means hit-call score of the fitted dose curve at least 0.9, where 1 is the maximum; inactive means score below 0.9.

A word on the AC50: it is the midpoint of the concentration-response curve, whichever way the signal moves.

Turning to `NCC(F)(F)C(F)(F)C(F)(F)C(F)(F)C(F)(F)C(F)(F)F`, the result in [1], in assay [2], in assay [3], in [4], in [5] and in assay [6] was inactive. For the same molecule, the outcome in [7], in assay [8], in [9] and in [10] was inactive.
On to `C=C(C)C(=O)OCC(F)(F)C(F)(F)C(F)(F)C(F)F`, for which the result in assay [1], in assay [2], in assay [3], in assay [4], in assay [5] and in assay [6] was inactive. The result in assay [7], in assay [8], in assay [9] and in assay [10] was inactive.
As to `O=C(O)C(F)(F)C(F)(F)C(F)(F)C(F)(F)C(F)(F)C(F)(F)C(F)F`, the outcome in assay [1], in [2], in [3], in [4], in [5] and in [6] was inactive. Besides, the result in assay [8], in assay [9] and in assay [10] was inactive. For the same molecule, the AC50 in assay [3] was 8.52 µM (active); in assay [6] it was 30 µM (active).
Consider `Cc1cnccn1`, for which the result in [1], in assay [2], in assay [3], in [4], in [5] and in assay [6] was inactive. For the same molecule, the result in assay [7], in assay [8], in assay [9] and in assay [10] was inactive.
On to `CCN(CCO)S(=O)(=O)C(F)(F)C(F)(F)C(F)(F)C(F)(F)C(F)(F)C(F)(F)C(F)(F)C(F)(F)F`, for which the AC50 in assay [1] was 13.4 µM (active) and 10.3 µM (active); in [3] it was 35.9 µM (active) and 30 µM (active); in assay [4], 11.1 µM (active) and 30 µM (active); in [5], 7.11 µM (active) and 8.86 µM (active); in [6], 8.31 µM (active); in assay [8] it was 49.9 µM (active). Besides, the AC50 in [9] is 7.13 µM (active) and 8.13 µM (active); in assay [10], 23.2 µM (active) and 23.3 µM (active). For the same molecule, the result in assay [2], in assay [6], in [7] and in [8] was inactive.
In the case of `FC(F)(F)C(F)(F)C(F)(F)CC1CO1` (stereo not drawn), the outcome in assay [1], in assay [2], in assay [3], in assay [4], in [5] and in assay [6] was inactive. Moreover, the result in assay [8], in [9] and in [10] was inactive. For the same molecule, the AC50 in assay [3] is 12.9 µM (active).
As to `OCCCC(F)(F)C(F)(F)C(F)(F)C(F)(F)C(F)(F)C(F)(F)C(F)(F)C(F)(F)F`, the AC50 in assay [1] was 7.67 µM (active); in [2], 25.4 µM (active); in [3] it was 9.54 µM (active) and 7.81 µM (active); in assay [4] it was 46.1 µM (active) and 51.2 µM (active); in assay [5] it was 37.4 µM (active) and 30 µM (active); in assay [6], 10.7 µM (active) and 9.75 µM (active). For the same molecule, the AC50 was 15.9 µM (active) and 12 µM (active) in assay [8]; 3.28 µM (active) and 4.77 µM (active) in assay [9]; 8.04 µM (active) and 6.66 µM (active) in [10]. Besides, the result in [1] and in assay [2] was inactive.
With `O=C(Cl)C(F)(F)C(F)(F)C(F)(F)C(F)(F)C(F)(F)C(F)(F)F`, the result in assay [1], in assay [2], in [3], in assay [4], in assay [5] and in [6] was inactive. Also, the outcome in [7], in assay [8], in [9] and in assay [10] was inactive. Also, the AC50 in [7] is 2.04 µM (active).
For `CN(C(=O)C(F)(F)C(F)(F)C(F)(F)F)[Si](C)(C)C`, the outcome in assay [1], in [2], in assay [3], in assay [4], in [5] and in assay [6] was inactive. Further, the result in assay [7], in assay [8], in assay [9] and in assay [10] was inactive.
`O=S(=O)(O)CCC(F)(F)C(F)(F)C(F)(F)C(F)(F)C(F)(F)C(F)(F)C(F)(F)C(F)(F)F`: the outcome in [1], in assay [2], in assay [3], in [4], in assay [5] and in assay [6] was inactive. Also, the outcome in [7], in assay [8], in [9] and in assay [10] was inactive.
As to `C=CC(=O)OCC(F)(F)C(F)(F)C(F)(F)COC(=O)C=C`, the AC50 was 7.48 µM (active) and 7.64 µM (active) in assay [1]; 7.91 µM (active) in assay [2]; 1.26 µM (active) and 1.32 µM (active) in assay [3]; 48.3 µM (active) and 47.6 µM (active) in [4]; 30 µM (active) and 25.8 µM (active) in [5]; 5.04 µM (active) and 1.49 µM (active) in assay [6]. Further, the AC50 was 3.92 µM (active) and 4.38 µM (active) in assay [8]; 111 nM (active) and 1.28 µM (active) in assay [9]; 2.55 µM (active) and 1.94 µM (active) in [10]. The outcome in assay [2] was inactive.
For the molecule `Cc1cc(C)c(O)c(C(C)(C)C)c1`, the result in [1], in assay [7] and in assay [8] was inactive. Also, the AC50 was 27.4 µM (active) in assay [2]; 35.9 µM (active) in [3]; 31.2 µM (active) in assay [4]; 29.5 µM (active) in assay [5]; 20 µM (active) in assay [6]; 18.8 µM (active) in [9]. Also, in assay [10], the AC50 is 34.4 µM (active).
Take `OC(O)C(F)(F)C(F)(F)F`: the outcome in assay [1], in assay [2], in assay [3], in assay [4], in [5] and in [6] was inactive. The outcome in assay [7], in [8], in assay [9] and in assay [10] was inactive.
For the molecule `FC(F)(F)C(F)(F)C(F)(F)C(F)(F)C(F)(F)C(F)(F)C(F)(F)CCI`, the outcome in [1], in assay [2], in assay [3], in assay [4], in assay [5] and in assay [6] was inactive. Besides, the result in [8] and in assay [10] was inactive. Also, the AC50 is 2.45 µM (active) in assay [3]; 2.26 µM (active) in [6]; 1.78 µM (active) and 1.25 µM (active) in [9]; 1.47 µM (active) in assay [10].
Take `O=S(=O)(O)CCC(F)(F)C(F)(F)C(F)(F)C(F)(F)F`: the result in assay [1], in assay [2], in [3], in assay [4], in assay [5] and in assay [6] was inactive. The result in [7], in assay [8], in [9] and in assay [10] was inactive. Besides, the AC50 in assay [6] was 2.04 µM (active).

The values are drawn from PubChem BioAssay (EPA / NIEHS).
